Most compounds without a hit are left out; they make up all but 2.6% or so of the library.
MLLE-PAM2 inh = inhibitors of microRNA-mediated deadenylation, human PABP1 MLLE binding; GST-MLLE / FITC-PAM2 fluorescence polarization; AID 588489; actives 0.36% (n = 360,000); inhibition, % at 20 µM; in the data active means inhibition above about 35%, passing the limit was not always enough
A3G deaminase = inhibitors of human APOBEC3G DNA deaminase | Q9HC16 | recombinant A3G, ssDNA deamination FAM/TAMRA fluorescence | inhibition, % at 20 µM | actives 0.28% (n = 330,000) | AID 493012;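 active means inhibition of at least 40% at 20 µM, with no more than 30% in the related APOBEC3A deaminase screen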
Target sequence (Q9HC16 whole entry, looked up): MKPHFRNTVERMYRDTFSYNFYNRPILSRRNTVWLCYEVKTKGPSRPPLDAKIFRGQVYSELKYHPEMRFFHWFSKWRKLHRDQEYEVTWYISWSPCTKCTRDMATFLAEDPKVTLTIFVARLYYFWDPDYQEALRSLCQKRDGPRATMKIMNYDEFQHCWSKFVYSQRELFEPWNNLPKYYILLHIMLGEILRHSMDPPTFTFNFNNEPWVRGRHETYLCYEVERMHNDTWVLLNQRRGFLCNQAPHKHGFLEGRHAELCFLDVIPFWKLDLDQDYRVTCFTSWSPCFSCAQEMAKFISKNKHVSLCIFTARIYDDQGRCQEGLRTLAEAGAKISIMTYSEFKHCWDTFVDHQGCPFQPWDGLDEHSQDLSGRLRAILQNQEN
APOBEC3A inh = human APOBEC3A DNA deaminase inhibition; recombinant A3A, FAM/TAMRA ssDNA deamination fluorescence; inhibition, % at 20 µM; actives 0.41% (n = 330,000); P31941;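 active means at least 40% inhibition at 20 µM here, with at most 30% in a related deaminase screen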
eIF4H inh = inhibitors of RNA binding by human eIF4H; Q15056; eIF4H fluorescence polarization binding assay; inhibition, % at 35 µM; actives 0.94% (n = 290,000);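 further: calls also rest on retests at 20 µM and on dose response follow-up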
PHOSPHO1 block = PHOSPHO1 (human) inhibition; Q8TCT1; recombinant PHOSPHO1, absorbance phosphatase assay; inhibition, % at 13.3 µM; actives 1.1% (n = 290,000); AID 1565; in the data active means inhibition above about 60%
Target sequence (Q8TCT1 whole entry, looked up): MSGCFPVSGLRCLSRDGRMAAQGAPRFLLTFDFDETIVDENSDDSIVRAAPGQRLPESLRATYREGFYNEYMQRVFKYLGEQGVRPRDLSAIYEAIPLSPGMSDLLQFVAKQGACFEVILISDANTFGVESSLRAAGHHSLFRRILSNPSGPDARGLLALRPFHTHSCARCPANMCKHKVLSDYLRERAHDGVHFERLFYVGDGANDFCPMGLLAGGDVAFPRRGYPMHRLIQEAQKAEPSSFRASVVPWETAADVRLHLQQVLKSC
PABP polyA inh = blocks human PABP binding to poly(A) RNA; P11940; fluorescence polarization; calls only at 35 µM; actives 1% (n = 290,000);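 further: calls also rest on retests at 20 µM and on dose response follow-up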
Large screens that a line does not name were inactive. Unless noted, how the calls were made is not given here.

NC(=O)c1ccsc1NC(=O)CSc1nc2ccccc2c(=O)n1CCCO	MLLE-PAM2 inh 51
O=C(N/C(=C\c1ccccc1)C(=O)N1CCOCC1)c1ccccc1Cl	PHOSPHO1 block 63
COc1cccc(/C=N/NC(=O)CNC(=O)c2cccs2)c1O	none
CC(OC(=O)Cc1n[nH]c(=O)c2ccccc12)C(=O)Nc1ccc(F)cc1 (centres undefined)	none (no result: eIF4H inh, PHOSPHO1 block, PABP polyA inh)
COC(=O)CCCC1=CC2=CC(=O)C(C)(OC(=O)c3cccs3)C(=O)C2=CN1C1CC1 (centres undefined)	eIF4H inh 87, PABP polyA inh active
Fc1ccc(CN2CC[C@H]3C=CCc4cccc(c43)C2)cc1	MLLE-PAM2 inh 47 (no result: eIF4H inh, PHOSPHO1 block, PABP polyA inh)
CCOc1ccc(-c2nnc(SCc3nnc(-c4ccccc4)o3)n2-c2ccccc2F)cc1	PHOSPHO1 block 73.3
O=C(NCCCN1CCOCC1)C(=O)NCC1OCCCN1S(=O)(=O)c1cc(F)ccc1F (centres undefined)	PHOSPHO1 block 75.4
O=C1Nc2ccc(Br)cc2C1=Nc1ccc(-c2nnc3n2CCCCC3)cc1	none (no result: MLLE-PAM2 inh)
CN1/C(=C\C=N\O)C(C)(C)c2ccccc21	none
COc1ccc(S(=O)(=O)NCc2ccc(C(=O)NCCCN3CCCC(C)C3)cc2)cc1 (centres undefined)	none (no result: eIF4H inh, PABP polyA inh)
NS(=O)(=O)c1ccc(NC(=O)COC(=O)c2ccc3c(c2)OCCO3)cc1	eIF4H inh active, PABP polyA inh active
N=C1/C(=C/c2ccc(-c3cccc(C(=O)O)c3)o2)C(=O)N=C2SC=C(c3ccccc3)N12	eIF4H inh 52, PABP polyA inh active
CCOc1ccc(NC(=O)N2CCCC2C(=O)NCc2ccco2)cc1 (centres undefined)	none
Cc1ccc(CN2CCN(C(=O)c3ccncc3)CC2)cc1	PHOSPHO1 block 68
CCc1cc(=O)oc2cc(C)c(CN3CCCCC3)c(O)c12	eIF4H inh 69.7, PABP polyA inh active (no result: A3G deaminase, APOBEC3A inh)
Cc1occc1C(=O)NCc1ccc(C(=O)O)o1	none
Cc1c(C(=O)Nc2ccc(Cl)cc2)c2ccccn2c1CCc1ccncc1	none
Cc1occc1C(=O)NCc1ccco1	eIF4H inh 58, PABP polyA inh active
COCCCNC(=O)C[C@H]1C[C@H](C(=O)N2CCOCC2)[C@@]2(CCC3CCCC3)c3[nH]c4ccc(Cl)cc4c3CCN2C1=O	none (no result: eIF4H inh, PHOSPHO1 block, PABP polyA inh)
CCCc1cc(=O)[nH]c(SCC(=O)Nc2sc3c(c2C#N)CCC(C)C3)n1 (centres undefined)	none
Cc1oc2c(cc(NS(=O)(=O)c3ccc(C(C)C)cc3)c3ccccc32)c1C(=O)O	eIF4H inh 66, PABP polyA inh active
CCOC(=O)c1c(-c2ccccc2)csc1NC(=O)/C(C#N)=C/c1ccc(O)c(OC)c1	eIF4H inh inconclusive, PABP polyA inh active (no result: A3G deaminase, APOBEC3A inh)
Nc1ccc(Nc2nc(-c3ccncc3)cs2)cc1	PHOSPHO1 block 80.9
Cc1nc(NCC2CCCO2)c2nnn(Cc3c(F)cccc3Cl)c2n1 (centres undefined)	none
S=c1[nH]nc(COc2ccccc2)n1/N=C/C=C/c1ccco1	eIF4H inh 81, PABP polyA inh active
COc1ccc([N+](=O)[O-])cc1N(CC(O)CN1CCCCC1)S(=O)(=O)c1ccc(C)cc1 (centres undefined)	eIF4H inh 112.3, PABP polyA inh active
CCN(CC)C(=O)C1=C(C)N(CCC2=CCCCC2)C(=O)C(CC(=O)NCc2cccs2)C1 (centres undefined)	none (no result: A3G deaminase, APOBEC3A inh, eIF4H inh, PHOSPHO1 block, PABP polyA inh)
O=C(NC(=S)Nc1cccc2cccnc12)c1ccccc1	MLLE-PAM2 inh 39
O=c1oc(/C=C/c2ccco2)nc2sc3c(c12)CCC3	eIF4H inh 73, PABP polyA inh active
Cc1ccc(-c2cc(-c3ccccc3)c3c(N)c(S(C)(=O)=O)sc3n2)cc1	eIF4H inh 105.0, PHOSPHO1 block 82.4, PABP polyA inh active
CCCOc1ccc2nc(C)c(CCC)c(SC(=N)N)c2c1	PHOSPHO1 block 66.8
COc1cc(/C=N/NC(=O)C(=O)NCc2ccco2)ccc1O	none
CCN(CC)S(=O)(=O)c1cccc(NC(=O)COC(=O)c2n[nH]c(=O)c3ccccc23)c1	PABP polyA inh active
CCOC(=O)c1c(-c2ccccc2)csc1NC(=O)CSc1ccccc1	none
CCOc1ccc(NC(=O)CN(C)C(=O)C(C)N2C(=O)c3ccccc3C2=O)cc1OCC (centres undefined)	none (no result: eIF4H inh, PHOSPHO1 block, PABP polyA inh)
O=C(NCc1ccco1)c1cc2ccc(O)cc2oc1=O	eIF4H inh inconclusive, PABP polyA inh active
COc1cccc(/C=N/n2c(=S)n(C)c3ccccc32)c1OC	PHOSPHO1 block 73
COC(=O)c1c(C)[nH]c(O)c1C=Nc1ccc(C(C)C)cc1	eIF4H inh 85, PABP polyA inh active
O=[N+]([O-])c1cc2oc3c(c2c(C=NCc2ccncc2)c1O)CCCC3	PABP polyA inh active (no result: A3G deaminase, APOBEC3A inh)
Cc1ccc(-c2ccc(/C=N/N3C(=O)C4C5C=CC(CC5)C4C3=O)o2)c([N+](=O)[O-])c1 (centres undefined)	eIF4H inh 53, PABP polyA inh active
C[C@H](CO)N1C[C@H](C)[C@H](CN(C)Cc2ccncc2)OCc2ccccc2-c2c(n(C)c3ccccc23)C1=O	none (no result: A3G deaminase, APOBEC3A inh, eIF4H inh, PHOSPHO1 block, PABP polyA inh)
CCN(CC)CCNS(=O)(=O)c1ccc(OC)c(Br)c1	PHOSPHO1 block 93
CC(=O)c1ccc(N2CCN(C(=S)Nc3ccccc3)CC2)cc1	none
CCn1c(CSCc2ccc(F)cc2)nnc1SCC(=O)NCc1ccccc1	PHOSPHO1 block 64
O=C(Cc1cccs1)Nc1nc2c(ccc3ccccc32)s1	none
Cc1cccc(NCCNc2cccc(C)c2)c1	none
O=C(CSc1nnnn1-c1ccc(C(=O)O)cc1)NC1CCCCC1	none
O=C1c2cccc3c([N+](=O)[O-])ccc(c23)C(=O)N1O	eIF4H inh inconclusive, PABP polyA inh inconclusive
O=C(NC1CCCCC1)c1nn2c(C(F)(F)F)cc(-c3ccco3)nc2c1Br	none
COc1ccc(-c2csc(NC(=O)CSc3n[nH]c(N)n3)n2)cc1	MLLE-PAM2 inh 37
CC(=O)Cn1cnc2scc(-c3ccc(C)c(C)c3)c2c1=O	none
N#Cc1ccsc1NC(=O)COC(=O)c1ccc2ccccc2c1	PABP polyA inh active
c1ccc(-c2cnnc(SCc3cn4cccnc4n3)n2)cc1	PHOSPHO1 block 76
CCOC(=O)CC(=O)CSc1nc(N)c(C#N)c(-c2ccc(F)cc2)c1C#N	eIF4H inh 62.3, PABP polyA inh active
CC(=O)N(C)c1ccc(NC(=S)Nc2ccccc2)cc1	none
CCCCC(CC)C1OCC(C[N+]2(C)CCOCC2)O1 (centres undefined)	none
Cc1nc2cc3nc(C)sc3cc2s1	PHOSPHO1 block 68
N=c1c[n+](-c2ccc(Cl)cc2)[n-]o1	PHOSPHO1 block 93
O=C(O)c1cc(-c2ccc(/C=c3\sc4nc5ccc(Br)cc5n4c3=O)o2)ccc1Cl	eIF4H inh 55, PABP polyA inh active (no result: MLLE-PAM2 inh, A3G deaminase, APOBEC3A inh)
O=C(NCCNS(=O)(=O)c1ccccc1)c1cc(OCC(F)(F)F)ccc1OCC(F)(F)F	PHOSPHO1 block 62.3
CCn1cc(/C=C(\NC(=O)c2cc(OC)c(OC)c(OC)c2)C(=O)NCCN2CCOCC2)c2ccccc21	none
CCn1c(SCC(=O)Nc2nc(-c3ccccc3)cs2)nnc1-c1ccccc1	none
COc1ccc(-c2[nH]ncc2CN(C)C(C)c2cccs2)c(F)c1 (centres undefined)	none
COc1cccc(CNC(=O)CS(=O)(=O)Cc2nc(-c3ccc(C)cc3)oc2C)c1OC	none
Cn1c(N)c(C(=O)COc2ccc(C#N)cc2)c(=O)n(C)c1=O	none
COc1cc(-c2nnc(SCc3cc(=O)oc4cc(O)c(O)cc34)o2)cc(OC)c1OC	eIF4H inh 92, PABP polyA inh active
C/C(=C\C(=O)c1ccc(Cl)cc1)NCc1ccc2c(c1)OCO2	PHOSPHO1 block 84.6

From PubChem
